Results on seven compounds are retold here after PubChem BioAssay (NCATS).

The nature of experiment [1]: AP1 Signaling Pathway (AID 357; active = well fitted curve in either direction with a large enough effect, not every such curve was filed as active;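 note: ME-180 reporter cells stimulated with EGF at its EC50 level; % is set by controls: 0 for no effect and ±100 for the full control effect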). The conditions noted are these: ME-180 (cervical carcinoma) AP-1-bla reporter, EGF-induced, beta-lactamase ratio, 5 h; at 7.69 µM (top of the series) unless noted. The gist of the method: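 AP-1-bla ME-180 cells, Opti-MEM + 0.5% dialyzed FBS, plated overnight 37 °C. Cpd titration + EC50 EGF, 5 h 37 °C. CCF4 2.5 h RT; ex 405, em 460/530 ratio → %activity, AC50.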

The target of experiment [2] is Cytochrome P450 1A2 (Homo sapiens) (UniProt P05177). As to the kind of experiment: p450-cyp1a2 (AID 410; calls by dose curve; note: potency is the fitted concentration of half-maximal effect). The method in brief: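 20nM CYP1A2 with 100uM Luciferin-ME (at Km) in 100mM KPO4; compound preincubated 10 min, NADPH regeneration added, 60 min at room temperature. Luciferin quantified by luminescence after detection reagent; normalized to 57 uM furafylline.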
Sequence of Cytochrome P450 1A2 (Homo sapiens) (P05177 whole entry, looked up): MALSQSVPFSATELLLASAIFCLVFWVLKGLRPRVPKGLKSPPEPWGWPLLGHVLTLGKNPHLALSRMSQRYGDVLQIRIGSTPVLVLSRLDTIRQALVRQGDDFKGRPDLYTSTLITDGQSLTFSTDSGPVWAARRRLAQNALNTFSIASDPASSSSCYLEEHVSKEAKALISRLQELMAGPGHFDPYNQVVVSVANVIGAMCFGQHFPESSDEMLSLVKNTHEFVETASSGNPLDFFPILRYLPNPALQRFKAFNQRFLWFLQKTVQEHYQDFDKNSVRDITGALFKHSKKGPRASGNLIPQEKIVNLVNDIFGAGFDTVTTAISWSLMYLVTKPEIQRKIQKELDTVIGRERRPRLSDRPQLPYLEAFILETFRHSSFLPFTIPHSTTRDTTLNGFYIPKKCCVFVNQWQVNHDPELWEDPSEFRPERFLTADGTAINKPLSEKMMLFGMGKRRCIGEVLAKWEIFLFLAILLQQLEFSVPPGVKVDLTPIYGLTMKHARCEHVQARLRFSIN

The nature of experiment [3]: Stat Signaling Pathway (AID 446; active = well fitted curve in either direction with a large enough effect, not every such curve was filed as active;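 note: ME-180 cervical cancer cells given 40 pM IL-6 alongside compound; SIE-controlled beta-lactamase reporter measured as 460/530 nm FRET emission ratio; % is set by controls: 0 for no effect and ±100 for the full control effect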). The method in brief:
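ME-180 cells carrying a SIE-driven beta-lactamase reporter are stimulated with 40 pM IL-6 for 5 h at 37C in the presence of compound. The 460/530 nm FRET substrate ratio is read after 2.5 h at RT. Data are normalised to 300 pM IL-6 and to 125 nM JAK inhibitor controls.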

Experiment [4] addresses 3',5'-cyclic-AMP phosphodiesterase 4B (Homo sapiens) (UniProt Q07343). The experiment in a line: qHTS Assay for Inhibitors of PDE-IV (AID 607; active = well fitted activation curve with a large enough effect in the main read-out, with a control signal flat, not every such curve was filed as active; note: % of control where 0% means no effect). The method in brief:
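HEK293 ACTOne cells with CNG channel (1000/well), endogenous PDE4; membrane potential dye, compounds up to 22.9 uM final. Fluorescence Ex 535/Em 590; RO 20-1724 (100 uM final) as reference.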

For experiment [5], the target named is Rap guanine nucleotide exchange factor 3 (Homo sapiens) (UniProt O95398). As to the kind of experiment: Confirmatory qHTS for antagonist of cAMP-regulated guanine nucleotide exchange factor 3 (EPAC1) (AID 1645880).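 Note: plate controls were DMSO only for no effect and full effect of the ATA control for full effect; nearly all actives have a fitted effect of over 55% in size.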 As to conditions: EPAC1 Rap1B-BODIPY-GDP exchange, fluorescence; activity, negative = inhibition: at 115 µM (top of the series). The method in brief:
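Nucleotide exchange uses 100 nM EPAC1, 250 nM RAP1B-BODIPY-GDP and 50 uM GDP, with compounds in a concentration-titration series. After 5 min at room temperature, fluorescence (480 nm ex/540 nm em) is read every 5 min for 30 min. Data are normalized to control ATA and DMSO.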

Experiment [6] has the same target. As to the kind of experiment: Confirmatory qHTS for agonist of cAMP-regulated guanine nucleotide exchange factor 3 (EPAC1) (AID 1645881).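 Note: EPAC1 catalysed release of BODIPY-GDP from Rap1B seen as fluorescence loss; 100% = effect of cAMP agonist control; nearly all actives have a fitted effect of over 75% in size.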
Experiment [7] concerns the target Rap guanine nucleotide exchange factor 4 (Homo sapiens) (UniProt Q8WZA2). As to the kind of experiment: Confirmatory qHTS for agonist of cAMP-regulated guanine nucleotide exchange factor 4 (EPAC2) (AID 1645884).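 Note: nucleotide exchange releases bodipy-GDP from Rap1 and this lowers its fluorescence; % is set by controls: 0 for no effect and ±100 for the full control effect; nearly all actives have a fitted effect of over 65% in size.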
Experiment [8] has the same target. The experiment in a line: Confirmatory qHTS for antagonist of cAMP-regulated guanine nucleotide exchange factor 4 (EPAC2) (AID 1645885). Note: % is set by controls: 0 for no effect and ±100 for the full control effect; nearly all actives have a fitted effect of over 25% in size.
For experiment [9], the target named is Lysosomal acid glucosylceramidase (Homo sapiens) (UniProt P04062). The experiment in a line: Glucocerebrosidase-p2 (AID 348; in the data active = potency below about 10 µM; note: potency is the fitted concentration of half-maximal effect). The conditions noted are these: purified GBA, blue fluorogenic substrate, 40 min. The gist of the method: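 Compounds titrated from 0.6 nM upwards against 0.2 nM enzyme in pH 5.9 citric acid/KH2PO4, taurocholate, tween-20; blue fluorogenic substrate 80 uM, 40 min room temperature, stopped and read Ex 365/Em 440 for AC50.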
Sequence of Lysosomal acid glucosylceramidase (Homo sapiens) (P04062 whole entry, looked up): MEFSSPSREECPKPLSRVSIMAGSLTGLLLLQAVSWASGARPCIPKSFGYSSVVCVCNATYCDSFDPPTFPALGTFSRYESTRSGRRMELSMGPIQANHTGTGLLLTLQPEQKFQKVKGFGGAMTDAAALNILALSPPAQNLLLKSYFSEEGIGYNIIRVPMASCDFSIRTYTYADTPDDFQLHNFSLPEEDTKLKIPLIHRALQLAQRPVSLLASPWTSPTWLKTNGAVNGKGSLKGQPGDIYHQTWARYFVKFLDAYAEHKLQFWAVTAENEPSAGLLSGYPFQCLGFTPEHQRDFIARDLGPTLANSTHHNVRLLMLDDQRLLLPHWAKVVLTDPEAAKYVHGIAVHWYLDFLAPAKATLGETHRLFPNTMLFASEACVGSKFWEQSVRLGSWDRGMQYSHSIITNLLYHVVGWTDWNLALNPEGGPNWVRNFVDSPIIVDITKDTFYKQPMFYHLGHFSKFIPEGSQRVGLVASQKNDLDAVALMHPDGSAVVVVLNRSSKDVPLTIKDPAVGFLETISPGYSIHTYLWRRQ

A short description of experiment [10]: NFAT Signaling Pathway (AID 444; active = well fitted curve in either direction with a large enough effect, not every such curve was filed as active;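 note: carbachol stimulus at about its EC50 of 1 µM final; % is set by controls: 0 for no effect and ±100 for the full control effect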). As to conditions: Jurkat NFAT-bla M1, carbachol, beta-lactamase ratio, 5 h; at 7.69 µM (top of the series) unless noted. The method in brief:
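Jurkat cells with NFAT-driven β-lactamase reporter and co-expressed M1 receptor, stimulated with carbachol (final 1 uM, ~EC50), compound titration, 5 h at 37 °C. CCF4 loaded 1 h at RT; 460/530 nm ratio gave %activity and AC50.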

Experiment [11] concerns the target Glucocorticoid receptor (Homo sapiens) (UniProt P04150). The experiment in a line: GR-GFP Redistribution (AID 450;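 active = compounds whose dose series gives a full or clear partial fitted curve of increased nuclear translocation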; note: potency is the fitted concentration of half-maximal effect). As to conditions: U2OS GR-GFP nuclear translocation, laser cytometry, 2 h.
Experiment [12] has as its target Mitogen-activated protein kinase 10 (Mus musculus) (UniProt Q61831). The experiment in a line: JNK3 AlphaScreen Assay (AID 530; active = well fitted curve in either direction with a large enough effect, not every such curve was filed as active;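 note: kinase came from lysate of stimulated human HepG2 cells; signal reports phosphorylation of biotinylated GST-cJun 1-79 at Ser73 with 10 µM ATP; % is set by controls: 0 for no effect and ±100 for the full control effect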). The gist of the method: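 Pre-activated (IL-1β/TNFα) JNK3 in HepG2 lysates phosphorylates biotin-GST-cJun(1-79), 10 uM ATP; anti-phospho-cJun(Ser73) AlphaScreen read at room temperature, pH 7.6 Tris buffer. Compounds pre-incubated 15 min as titrations.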

Experiment [13] addresses Dual specificity protein kinase CLK4 (Homo sapiens) (UniProt Q9HAZ1). The experiment in a line: qHTS Assay for Inhibitors of CDC-like Kinase 4 (ADP-FP Assay) (AID 1795).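 Note: recombinant human CLK4 phosphorylating RS repeat peptide at 1 µM ATP; % is set by controls: 0 for no effect and ±100 for the full control effect; nearly all actives have a fitted effect of over 60% in size.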 The method in brief:
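Kinase activity was measured as ADP production using Transcreener orange tracer (4 nM) and ADP antibody (1 ug/mL) fluorescence polarization, with ADP calculated from a calibration curve. The 1 h reaction contained 6.25 nM Clk4, 1 uM ATP and 100 uM RS peptide at pH 7.5 with Mg2+.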

The target of experiment [14] is Ubiquitin carboxyl-terminal hydrolase 1 (Homo sapiens) (UniProt O94782). As to the kind of experiment: Inhibitors of USP1/UAF1: Pilot qHTS (AID 504865).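 Note: rhodamine fluorescence freed from ubiquitin-rhodamine substrate followed over time; top concentration of the series differs between compounds; % is set by controls: 0 for no effect and ±100 for the full control effect; nearly all actives have a fitted effect of over 35% in size.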 The method in brief: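 Deubiquitinase activity followed as kinetic rhodamine fluorescence release from 150 nM Ub-Rho. 1 nM USP1/UAF1 with compound, after 15 min room-temperature preincubation, in HEPES pH 7.8 buffer containing TCEP, EDTA, BSA and Tween-20.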
Sequence of Ubiquitin carboxyl-terminal hydrolase 1 (Homo sapiens) (O94782 whole entry, looked up): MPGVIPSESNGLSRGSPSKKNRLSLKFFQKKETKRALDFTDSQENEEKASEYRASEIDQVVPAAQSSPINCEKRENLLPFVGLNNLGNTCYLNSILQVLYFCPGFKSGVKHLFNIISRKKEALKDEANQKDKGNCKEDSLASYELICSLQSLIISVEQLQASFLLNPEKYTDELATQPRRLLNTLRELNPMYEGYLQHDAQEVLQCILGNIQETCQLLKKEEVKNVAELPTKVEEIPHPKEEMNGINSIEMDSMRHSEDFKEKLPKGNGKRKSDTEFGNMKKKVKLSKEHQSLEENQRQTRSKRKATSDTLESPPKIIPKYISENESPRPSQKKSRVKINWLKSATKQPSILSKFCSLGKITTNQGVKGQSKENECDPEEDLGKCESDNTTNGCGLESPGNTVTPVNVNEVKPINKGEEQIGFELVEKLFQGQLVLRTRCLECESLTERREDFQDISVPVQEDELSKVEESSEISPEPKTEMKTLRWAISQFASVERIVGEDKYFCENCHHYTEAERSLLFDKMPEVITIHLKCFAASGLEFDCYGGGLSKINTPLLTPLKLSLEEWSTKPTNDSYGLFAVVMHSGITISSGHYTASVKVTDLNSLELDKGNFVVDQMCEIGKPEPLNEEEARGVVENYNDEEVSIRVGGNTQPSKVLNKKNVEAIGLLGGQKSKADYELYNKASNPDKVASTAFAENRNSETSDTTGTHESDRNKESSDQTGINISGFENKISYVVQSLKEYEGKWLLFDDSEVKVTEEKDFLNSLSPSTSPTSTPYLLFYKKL

Experiment [15] addresses Cytochrome P450 3A4 (Homo sapiens) (UniProt P08684). As to the kind of experiment: qHTS Assay for Activators of Cytochrome P450 3A4 (AID 885). Note: nearly all actives have a fitted effect of over 65% in size. The method in brief:
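Human CYP3A4 (20 nM) with Luciferin-PPXE at 25 uM (its KM) in 200 mM KPO4; 10 min compound preincubation, then NADPH regeneration and 60 min reaction at RT. Luciferin read by luminescence; normalized to 57 uM ketoconazole full inhibition.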

Experiment [16] has as its target Rap guanine nucleotide exchange factor 3 (Homo sapiens) (UniProt O95398). The experiment in a line: Counterscreen qHTS for antagonist of cAMP-regulated guanine nucleotide exchange factor 3 (EPAC1) (AID 1645888).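 Note: fluorescence loss as bound BODIPY-GDP is released from Rap1B; % of control where 0% means no effect.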 The method in brief:
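Rap1B–BODIPY-GDP (250 nM) with 50 uM GDP; compounds pin-transferred to 9.74 nM–152 uM final (activator) or from 7.32 nM upwards (inhibitor). Fluorescence Ex/Em 480/540 nm read at 5 and 30 min, then after adding cAMP or buffer, at room temperature.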

Values without a mark were called inactive. Inconclusive results are not listed. Active and inactive are the calls of the source. Unless noted, calls come from the whole dose curve; as a rule, active = well fitted curve in the direction sought with a large enough effect; inconclusive = small, poorly fitted or top-dose-only effect, or another doubt; inactive = no such curve, though single readings can be large; an effect the other way counts as inactive or inconclusive.

Sequence of Rap guanine nucleotide exchange factor 4 (Homo sapiens) (Q8WZA2 whole entry, looked up): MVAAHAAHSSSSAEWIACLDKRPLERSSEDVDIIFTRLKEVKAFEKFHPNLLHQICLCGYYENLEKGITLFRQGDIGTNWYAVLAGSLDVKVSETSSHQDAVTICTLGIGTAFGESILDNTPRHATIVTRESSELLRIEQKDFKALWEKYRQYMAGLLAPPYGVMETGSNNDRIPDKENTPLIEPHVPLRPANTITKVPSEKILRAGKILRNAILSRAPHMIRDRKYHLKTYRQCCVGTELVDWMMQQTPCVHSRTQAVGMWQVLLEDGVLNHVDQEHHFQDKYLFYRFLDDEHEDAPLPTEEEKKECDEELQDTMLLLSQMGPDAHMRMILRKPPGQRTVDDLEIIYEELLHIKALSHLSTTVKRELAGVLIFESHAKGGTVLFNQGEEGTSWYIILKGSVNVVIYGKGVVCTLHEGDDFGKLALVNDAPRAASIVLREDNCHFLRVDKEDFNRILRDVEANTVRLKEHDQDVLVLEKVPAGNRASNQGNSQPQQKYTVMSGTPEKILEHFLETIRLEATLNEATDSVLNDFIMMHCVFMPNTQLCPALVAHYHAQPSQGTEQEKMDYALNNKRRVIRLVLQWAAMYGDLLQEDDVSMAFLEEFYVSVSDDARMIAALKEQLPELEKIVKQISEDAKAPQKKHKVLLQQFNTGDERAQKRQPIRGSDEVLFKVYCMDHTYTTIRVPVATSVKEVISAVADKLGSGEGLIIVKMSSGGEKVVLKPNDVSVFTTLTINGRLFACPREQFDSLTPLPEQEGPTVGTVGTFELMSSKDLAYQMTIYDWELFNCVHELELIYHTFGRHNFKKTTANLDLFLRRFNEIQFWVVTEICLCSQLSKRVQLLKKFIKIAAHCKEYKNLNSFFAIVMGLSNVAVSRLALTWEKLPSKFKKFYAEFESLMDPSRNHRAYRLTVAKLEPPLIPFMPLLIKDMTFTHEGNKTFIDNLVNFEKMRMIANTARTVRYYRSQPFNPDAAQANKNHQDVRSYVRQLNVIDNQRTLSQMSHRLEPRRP
Sequence of Rap guanine nucleotide exchange factor 3 (Homo sapiens) (O95398 whole entry, looked up): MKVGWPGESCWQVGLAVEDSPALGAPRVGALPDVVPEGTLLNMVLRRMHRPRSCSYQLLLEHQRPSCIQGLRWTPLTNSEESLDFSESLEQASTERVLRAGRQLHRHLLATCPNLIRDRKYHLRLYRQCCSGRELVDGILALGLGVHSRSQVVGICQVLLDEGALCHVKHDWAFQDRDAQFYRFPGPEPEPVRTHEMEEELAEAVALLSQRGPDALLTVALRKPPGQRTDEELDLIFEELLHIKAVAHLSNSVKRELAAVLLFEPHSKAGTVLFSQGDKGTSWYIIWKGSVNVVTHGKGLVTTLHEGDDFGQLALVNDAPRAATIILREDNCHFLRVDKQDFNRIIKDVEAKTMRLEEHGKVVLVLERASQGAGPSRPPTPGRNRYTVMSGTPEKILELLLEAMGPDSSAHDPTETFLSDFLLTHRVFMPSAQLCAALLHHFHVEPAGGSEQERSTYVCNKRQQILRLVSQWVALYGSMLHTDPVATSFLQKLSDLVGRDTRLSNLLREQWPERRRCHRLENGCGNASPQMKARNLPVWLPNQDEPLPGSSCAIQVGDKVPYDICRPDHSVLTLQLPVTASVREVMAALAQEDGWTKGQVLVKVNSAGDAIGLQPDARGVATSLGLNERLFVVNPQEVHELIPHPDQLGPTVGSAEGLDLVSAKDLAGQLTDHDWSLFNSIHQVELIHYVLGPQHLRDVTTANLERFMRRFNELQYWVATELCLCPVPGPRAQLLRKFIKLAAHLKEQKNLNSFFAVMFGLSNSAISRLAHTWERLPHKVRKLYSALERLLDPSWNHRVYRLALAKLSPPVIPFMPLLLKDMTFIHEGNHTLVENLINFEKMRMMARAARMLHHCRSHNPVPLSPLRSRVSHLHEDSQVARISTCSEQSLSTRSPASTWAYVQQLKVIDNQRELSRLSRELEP
Sequence of Glucocorticoid receptor (Homo sapiens) (P04150 whole entry, looked up): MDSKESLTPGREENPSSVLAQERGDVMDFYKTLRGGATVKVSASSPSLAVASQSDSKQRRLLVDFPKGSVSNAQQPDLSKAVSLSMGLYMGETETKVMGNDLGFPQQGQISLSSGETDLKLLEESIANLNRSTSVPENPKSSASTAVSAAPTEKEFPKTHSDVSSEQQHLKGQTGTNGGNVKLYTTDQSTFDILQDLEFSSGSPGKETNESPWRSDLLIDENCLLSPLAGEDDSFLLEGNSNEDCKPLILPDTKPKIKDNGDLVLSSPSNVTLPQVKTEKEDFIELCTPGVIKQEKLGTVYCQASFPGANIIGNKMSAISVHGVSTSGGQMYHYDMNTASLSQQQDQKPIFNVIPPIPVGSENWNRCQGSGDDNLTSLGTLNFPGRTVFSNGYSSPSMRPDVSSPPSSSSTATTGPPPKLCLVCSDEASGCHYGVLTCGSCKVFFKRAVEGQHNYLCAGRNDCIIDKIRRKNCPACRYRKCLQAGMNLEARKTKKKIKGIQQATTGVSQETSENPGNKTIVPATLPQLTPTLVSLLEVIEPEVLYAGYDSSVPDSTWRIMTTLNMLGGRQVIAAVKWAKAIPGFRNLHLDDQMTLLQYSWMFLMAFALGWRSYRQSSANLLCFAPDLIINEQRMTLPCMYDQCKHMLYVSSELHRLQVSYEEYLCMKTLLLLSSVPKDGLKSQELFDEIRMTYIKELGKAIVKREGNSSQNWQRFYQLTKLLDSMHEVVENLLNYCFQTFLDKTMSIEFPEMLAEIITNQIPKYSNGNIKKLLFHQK
Sequence of Dual specificity protein kinase CLK4 (Homo sapiens) (Q9HAZ1 whole entry, looked up): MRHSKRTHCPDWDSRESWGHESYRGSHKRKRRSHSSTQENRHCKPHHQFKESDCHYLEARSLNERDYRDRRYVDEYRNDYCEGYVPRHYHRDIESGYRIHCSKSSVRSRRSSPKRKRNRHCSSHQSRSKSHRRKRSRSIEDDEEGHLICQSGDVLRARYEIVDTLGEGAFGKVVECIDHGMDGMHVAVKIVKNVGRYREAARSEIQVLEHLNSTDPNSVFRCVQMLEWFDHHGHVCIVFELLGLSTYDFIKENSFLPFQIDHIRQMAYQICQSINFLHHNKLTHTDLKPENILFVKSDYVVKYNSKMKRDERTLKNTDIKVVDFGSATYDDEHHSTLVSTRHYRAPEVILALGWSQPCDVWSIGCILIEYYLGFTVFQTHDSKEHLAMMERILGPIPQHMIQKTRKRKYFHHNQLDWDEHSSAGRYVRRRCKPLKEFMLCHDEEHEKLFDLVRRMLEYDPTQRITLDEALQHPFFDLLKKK

`O=C(c1ccco1)N1CCC2(CC1)CN(c1cccc(-c3ccccc3)c1)C2`: in experiment [1], the activity change, negative = inhibition is -23.1%. Also, in experiment [2], the Potency was 7.94 µM (active). Besides, the call in [3] was inactive. Besides, the Potency result in experiment [4], in experiment [5], in experiment [6], in [7] and in experiment [8] was “inactive” throughout.

Take `COc1ccc(CNc2nc(-c3cccnc3)nc3ccccc23)c(OC)c1`: the Potency in experiment [9] was more than 11.4 µM; in experiment [11], more than 46 µM. In addition, the activity change, negative = inhibition was -16.7% in experiment [1] and 6.84% in [10]. Further, the compound was classed as inactive in [3]. Also, the Potency result in experiment [12], in [13], in experiment [14], in experiment [5], in [6] and in experiment [7] was “inactive” each time. Further, in [8], the Potency result is “inactive”.

Consider `CN1CCN(c2ncc3nc(CCc4ccccc4)c(=O)n(Cc4cccs4)c3n2)CC1`, for which the Potency is more than 11.4 µM in experiment [9], 15.8 µM (active) in experiment [2] and more than 9.22 µM in experiment [11]. The activity change, negative = inhibition in experiment [1] is -5.44%. In addition, the result in [3] and in experiment [15] was inactive. Also, the Potency result in experiment [12], in [5], in experiment [6], in experiment [7] and in experiment [8] was “inactive” throughout.

In the case of `COC(C(=O)Nc1ccc(Br)cc1F)c1ccccc1` (configuration not stated), the Potency result in experiment [5], in [6], in [7] and in [16] was “inactive” throughout.

Take `CCN(CC)C(=O)Cn1c(SCCOc2ccc(Cl)cc2)nc2ccccc21`: the Potency entry in experiment [5], in experiment [6], in experiment [7] and in experiment [16] was “inactive” throughout.

For the compound `COc1ccccc1N(CC(=O)Nc1ccc(Br)cc1F)S(=O)(=O)c1cccs1`, the Potency result in experiment [5], in [6], in experiment [7] and in experiment [16] was “inactive” throughout.

Take `CN1OC[C@@H]2CN(Cc3ccc(Cl)cc3)[C@H](c3ccc(-n4ccnc4)cc3)C[C@@H]21`: the Potency entry in experiment [5] and in [6] was “inactive” in each case. Besides, the activation in [7] was 4.62% [at 17.1 µM, percent relative to cAMP agonist control]. Also, in experiment [16], the activity change, negative = inhibition was 1.17% [at 30.8 µM].
